From PubChem BioAssay
Values joined by “and” are separate entries in the source; they are usually repeats but may differ in a detail not shown here. Equal entries are not always repeated. Active and inactive are the calls of the source.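 The calls were made as follows, unless noted: active = thallium flux through the channel raised or lowered by more than 3 SD from vehicle-only wells, actives on both sides; inactive = the rest.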

Columns and labels:
[1] = liver-stage malaria parasite growth inhibition, primary screen, cell-based, HepG2, luciferase luminescence, HepG2 viability (AID 624349; in the data active = parasite load remaining mostly below about 12%, no sharp cut-off; inactive = mostly above about 10%;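 also: 100% = mean of DMSO negative control wells on the same plate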); details: P. berghei liver stage in HepG2, luciferase luminescence, concentration not given here; parasite load remaining: stronger effect = lower value; viability: measured here: HepG2 viability without parasites
[2] = Cy5 fluorescence interference with SSB-bound oligo, artefact control for HCV NS3 helicase inhibitor project, biochemical, NIH Clinical Collection, E. coli SSB (AID 743268; call rule not given here)
[3] = tested on: Hepatitis C virus NS3 helicase; test: HCV NS3 helicase inhibitors, primary screen, biochemical, fluorescence polarization, NIH Clinical Collection (AID 743270; call rule not given here); details: NS3 helicase binding to Cy5-dT15 DNA, stronger effect = higher value, concentration not given here
[4] = target: Single-stranded DNA-binding protein (Escherichia coli (strain K12)) (UniProt P0AGE0); test: E. coli SSB displacement from DNA, counter-screen for HCV NS3 helicase inhibitor project, biochemical, fluorescence polarization, NIH Clinical Collection (AID 743271; in the data active = inhibition above about 28%); details: stronger effect = higher value, concentration not given here
[5] = fluorescence interference in NS3h assay format, artefact control for HCV NS3 helicase inhibitor project, biochemical, NIH Clinical Collection (AID 743272; call rule not given here;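 also: HCV NS3 helicase with a Cy5 labelled single stranded DNA probe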); details: fluorescence interference counterscreen, stronger effect = lower value
[6] = tested on: Neuropilin-2 / VEGF-C interaction (human); test: inhibitors of NRP2–VEGF-C binding, biochemical, microplate binding format, z-score (AID 743281; call rule not given here); details: microplate NRP2/VEGF-C binding assay; stronger effect = lower value
[7] = modulation of C. elegans fzo-1 (AID 1259413; call rule not given here;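 also: fzo-1 mutant C. elegans worms in liquid wells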); details: C. elegans fzo-1 modulator screen, mean read-out; stronger effect = higher value
[8] = sensitizers of A549 cells to miR-34 induction, primary screen, imaging, A549 dox-inducible miR-34, nuclei and caspase counts (AID 1347080;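 active = compounds whose cell count with miR-34 switched on is under 0.7 times the count with it off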); details: A549 miR-34 inducible, Hoechst nuclei count, 48 h
F380Y = test: modulators of BK channel variants, profiling panel, selectivity assay, cell-based, U2OS BacMam, thallium flux, beta subunits (AID 1259406); details: at 30 µM;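 also: initial slope of Thallos dye fluorescence rise after thallium is added; log ratio against the mean of 0.3% DMSO vehicle wells on the same plate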
F380Y/beta1 = test: as above; details: at 30 µM
F380Y/beta2Delta = test: as above; details: at 30 µM
F380Y/beta4 = test: as above; details: at 30 µM
[9] = target: Calcium-activated potassium channel subunit alpha-1 (Homo sapiens) + Leucine-rich repeat-containing protein 26 (Homo sapiens) (UniProt Q12791+Q2I0M4); test: as above; details: F380Y/Slo1WT/gamma1, at 30 µM
Calcium-activated potassium channel subunit alpha-1 (Homo sapiens) + Leucine-rich repeat-containing protein 26 (Homo sapiens), sequence (Q2I0M4 whole entry, looked up, one chain of several): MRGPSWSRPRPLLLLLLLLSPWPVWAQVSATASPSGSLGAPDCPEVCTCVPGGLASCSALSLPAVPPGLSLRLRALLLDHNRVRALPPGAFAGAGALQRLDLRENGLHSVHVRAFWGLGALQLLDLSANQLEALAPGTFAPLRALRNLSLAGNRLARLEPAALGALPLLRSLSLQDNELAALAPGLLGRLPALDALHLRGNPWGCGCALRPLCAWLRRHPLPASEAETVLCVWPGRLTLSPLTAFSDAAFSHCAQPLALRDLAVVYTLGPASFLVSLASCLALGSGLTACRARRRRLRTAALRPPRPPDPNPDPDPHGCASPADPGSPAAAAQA

R275C = test: as above; details: at 30 µM
R275C/beta1 = test: as above; details: at 30 µM
R275C/beta2Delta = test: as above; details: at 30 µM
R275C/beta4 = test: as above; details: at 30 µM
R275C/Slo1WT/beta2 = test: as above; details: at 30 µM
[10] = measured here: relative caspase fold change +Dox/-Dox
[11] = measured here: total cells with miR-34 induction, stronger effect = lower value
[12] = measured here: total cells without miR-34 induction

Cc1ccc(-c2nc3ccc(C)cn3c2CC(=O)N(C)C)cc1
2.59: fold change [8, 10]
inactive: parasite load remaining [1] 37% and 120% | fluorescence ratio [2] 1.04 | inhibition [3] -1.98% | inhibition [4] -2.41% | fluorescence ratio [5] 1.01 | z-score [6] -0.569 | mean signal [7] 258 | fold change ([8]; stronger effect = lower value) 0.956 | log fold change Tl+ flux (F380Y) -0.0187 | log fold change Tl+ flux (F380Y/beta1) 0.0272 | log fold change Tl+ flux (F380Y/beta2Delta) 0.00568 | log fold change Tl+ flux (F380Y/beta4) -0.00795 | log fold change Tl+ flux [9] -0.0144 | log fold change Tl+ flux (R275C) -0.0227 | log fold change Tl+ flux (R275C/beta1) -0.0502 | log fold change Tl+ flux (R275C/beta2Delta) -0.00561 | log fold change Tl+ flux (R275C/beta4) 0.00879 | log fold change Tl+ flux (R275C/Slo1WT/beta2) 0.00818
9130: cell count [8, 11]
80.3% and 64.4%: viability [1]
9550: cell count [8, 12]

c1cncc(C2CCCN2)c1 (centres undefined)
9590: cell count [8, 11]
inactive: parasite load remaining [1] 96.8% | fluorescence ratio [2] 1.01 | inhibition [3] -1.98% | inhibition [4] -1.64% | fluorescence ratio [5] 0.95 | z-score [6] -0.685 | mean signal [7] 296 | fold change ([8]; stronger effect = lower value) 0.916
74.2%: viability [1]
2.18: fold change [8, 10]
10500: cell count [8, 12]

COC(=O)N1CCN(C(=O)Cc2ccc(Cl)c(Cl)c2)C(CN2CCCC2)C1 (centres undefined)
inactive: parasite load remaining [1] 76.7% | fluorescence ratio [2] 1.05 | inhibition [3] 4.36% | inhibition [4] 2.21% | fluorescence ratio [5] 1.03 | z-score [6] 1.19 | mean signal [7] 274 | fold change ([8]; stronger effect = lower value) 0.961 | fold change ([8]; stronger effect = lower value, cell number ratio, induced over uninduced) 0.883 | log fold change Tl+ flux (F380Y) 0.0797 | log fold change Tl+ flux (F380Y/beta1) 0.0396 | log fold change Tl+ flux (F380Y/beta2Delta) 0.0718 | log fold change Tl+ flux (F380Y/beta4) 0.0372 | log fold change Tl+ flux [9] -0.0265 | log fold change Tl+ flux (R275C) -0.00833 | log fold change Tl+ flux (R275C/beta1) 0.0475 | log fold change Tl+ flux (R275C/beta2Delta) 0.0511 | log fold change Tl+ flux (R275C/beta4) 0.0175 | log fold change Tl+ flux (R275C/Slo1WT/beta2) 0.0529
10500 and 9910: cell count [8, 12]
1.01 and 1.9: fold change [8, 10]
75.4%: viability [1]
10100 and 8750: cell count [8, 11]

O[C@@H]1CCCC[C@H]1N1CCC(c2ccccc2)CC1
8520 and 8230: cell count [8, 11]
inactive: parasite load remaining [1] 78.7% and 101% | fluorescence ratio [2] 0.98 | inhibition [3] 1.19% | inhibition [4] 0.67% | fluorescence ratio [5] 0.91 | z-score [6] -0.802 | mean signal [7] 231 | fold change ([8]; stronger effect = lower value) 0.933 and 0.866
1.17 and 0.745: fold change [8, 10]
93.8% and 73%: viability [1]
9130 and 9500: cell count [8, 12]

C[N+]1(C)CCN(c2ccccc2)CC1
9580 and 9940: cell count [8, 12]
9770 and 9860: cell count [8, 11]
inactive: parasite load remaining [1] 117% | fluorescence ratio [2] 1.03 | inhibition [3] 6.73% | inhibition [4] 2.21% | fluorescence ratio [5] 1.01 | z-score [6] -0.409 | mean signal [7] 284 | fold change ([8]; stronger effect = lower value) 1.02 and 0.991 | log fold change Tl+ flux (F380Y) -0.0112 | log fold change Tl+ flux (F380Y/beta1) -0.0597 | log fold change Tl+ flux (F380Y/beta2Delta) -0.0318 | log fold change Tl+ flux (F380Y/beta4) 0.0424 | log fold change Tl+ flux [9] -0.0251 | log fold change Tl+ flux (R275C) -0.0752 | log fold change Tl+ flux (R275C/beta1) 0.0101 | log fold change Tl+ flux (R275C/beta2Delta) 0.00724 | log fold change Tl+ flux (R275C/beta4) -0.0438 | log fold change Tl+ flux (R275C/Slo1WT/beta2) -0.0166
87.7%: viability [1]
1.06 and 1.59: fold change [8, 10]

Clc1ccc(CON=C(Cn2ccnc2)c2ccc(Cl)cc2Cl)c(Cl)c1
2560: cell count [8, 12]
active: log fold change Tl+ flux (R275C/beta1) 0.329
0.637: fold change [8, 10]
54.6%: viability [1]
3280: cell count [8, 11]
inactive: parasite load remaining [1] 2.5% | fluorescence ratio [2] 0.95 | inhibition [3] 13.1% | inhibition [4] 7.6% | fluorescence ratio [5] 1 | fold change ([8]; stronger effect = lower value) 1.28 | log fold change Tl+ flux (F380Y) -0.0332 | log fold change Tl+ flux (F380Y/beta1) -0.00723 | log fold change Tl+ flux (F380Y/beta2Delta) -0.00783 | log fold change Tl+ flux (F380Y/beta4) -0.00465 | log fold change Tl+ flux (R275C) -0.0645 | log fold change Tl+ flux (R275C/beta2Delta) -0.0303 | log fold change Tl+ flux (R275C/beta4) 0.02 | log fold change Tl+ flux (R275C/Slo1WT/beta2) 0.0197

O=C1CCC2(O)[C@H]3Cc4ccc(O)c5c4[C@@]2(CCN3CC2CC2)[C@H]1O5 (some centres undefined)
inactive: mean signal [7] 227

O=C1Nc2ccc(Cl)cc2C(c2ccccc2Cl)=NC1O (centres undefined)
9700: cell count [8, 11]
10800: cell count [8, 12]
68.3%: viability [1]
1.36: fold change [8, 10]
inactive: parasite load remaining [1] 64.7% | fluorescence ratio [2] 0.98 | inhibition [3] -3.71% | inhibition [4] -0.39% | fluorescence ratio [5] 0.96 | z-score [6] -0.398 | mean signal [7] 233 | fold change ([8]; stronger effect = lower value) 0.901

C=CCN1CC[C@]23c4c5ccc(O)c4O[C@H]2C(=O)CCC3(O)[C@H]1C5 (some centres undefined)
inactive: mean signal [7] 247

CC12CCC(=O)C=C1CCC1C2CCC2(C)C(O)CCC12 (centres undefined)
inactive: parasite load remaining [1] 38.7% | fluorescence ratio [2] 0.97 | inhibition [3] -3.18% | inhibition [4] -3.53% | fluorescence ratio [5] 1.01 | fold change ([8]; stronger effect = lower value) 0.96 | log fold change Tl+ flux (F380Y) 0.0199 | log fold change Tl+ flux (F380Y/beta1) 0.0232 | log fold change Tl+ flux (F380Y/beta2Delta) 0.032 | log fold change Tl+ flux (F380Y/beta4) -0.0491 | log fold change Tl+ flux [9] -0.042 | log fold change Tl+ flux (R275C) 0.011 | log fold change Tl+ flux (R275C/beta1) 0.00563 | log fold change Tl+ flux (R275C/beta2Delta) 0.059 | log fold change Tl+ flux (R275C/beta4) -0.00525 | log fold change Tl+ flux (R275C/Slo1WT/beta2) -0.0485
10400: cell count [8, 12]
2.43: fold change [8, 10]
9970: cell count [8, 11]
100%: viability [1]
